{"source": "ChEMBL document CHEMBL1157539", "about": "“Thousands of chemical starting points for antimalarial lead identification” (Nature, 2010)", "format_in_all_cases": "functional", "key": {"Plasmodium falciparum [1]": {"system": "Plasmodium falciparum", "test": "GSK_TCMDC: Inhibition of Plasmodium falciparum 3D7 in whole red blood cells, using parasite LDH activity as an index of growth. Test compounds present at 2uM"}, "Plasmodium falciparum [2]": {"system": "Plasmodium falciparum", "test": "GSK_TCMDC: Inhibition of Plasmodium falciparum Dd2 in whole red blood cells, using parasite LDH activity as an index of growth. Test compounds present at 2uM"}, "HepG2": {"system": "HepG2", "test": "GSK_TCMDC: Percent inhibition of human HepG2 cell line. Test compounds present at 10uM."}}, "data": [{"smiles": "c1ccc(Oc2ccc(Nc3ccnc4cc(-c5cccc(CNCCN6CCOCC6)c5)ccc34)cc2)cc1", "values": [{"measurement": "Inhibition", "setting": "Plasmodium falciparum [1]", "result": 100, "unit": "%"}, {"measurement": "Inhibition", "setting": "Plasmodium falciparum [2]", "result": 98, "unit": "%"}, {"measurement": "Inhibition", "setting": "HepG2", "result": 12, "unit": "%"}]}, {"smiles": "COc1ccc(Nc2c3ccc(Cl)cc3nc3ccc(OC)cc23)cc1.Cl", "values": [{"measurement": "Inhibition", "setting": "Plasmodium falciparum [1]", "result": 94, "unit": "%"}, {"measurement": "Inhibition", "setting": "Plasmodium falciparum [2]", "result": 99, "unit": "%"}, {"measurement": "Inhibition", "setting": "HepG2", "result": 14, "unit": "%"}]}, {"smiles": "Cc1cccc2nc(-c3ccc(-c4cccc(CN5CCC(N)C5)c4)s3)[nH]c12.O=C(O)C(F)(F)F", "note": "(stereo not drawn)", "values": [{"measurement": "Inhibition", "setting": "Plasmodium falciparum [1]", "result": 95, "unit": "%"}, {"measurement": "Inhibition", "setting": "Plasmodium falciparum [2]", "result": 78, "unit": "%"}, {"measurement": "Inhibition", "setting": "HepG2", "result": 16, "unit": "%"}]}, {"smiles": "Cc1ccc2sc(N(CCCn3ccnc3)C(=O)c3ccco3)nc2c1C.Cl", "values": [{"measurement": "Inhibition", "setting": "Plasmodium falciparum [1]", "result": 93, "unit": "%"}, {"measurement": "Inhibition", "setting": "Plasmodium falciparum [2]", "result": 98, "unit": "%"}, {"measurement": "Inhibition", "setting": "HepG2", "result": 9, "unit": "%"}]}, {"smiles": "Clc1cccc(C=NN=c2cc[nH]c3ccccc23)c1", "values": [{"measurement": "Inhibition", "setting": "Plasmodium falciparum [1]", "result": 100, "unit": "%"}, {"measurement": "Inhibition", "setting": "Plasmodium falciparum [2]", "result": 44, "unit": "%"}, {"measurement": "Inhibition", "setting": "HepG2", "result": 5, "unit": "%"}]}, {"smiles": "COc1ccccc1CCNc1nc(C)cc(N[C@@H](Cc2ccccc2)C(=O)NCCCOC(C)C)n1.O=C(O)C(F)(F)F", "values": [{"measurement": "Inhibition", "setting": "Plasmodium falciparum [1]", "result": 99, "unit": "%"}, {"measurement": "Inhibition", "setting": "Plasmodium falciparum [2]", "result": 32, "unit": "%"}, {"measurement": "Inhibition", "setting": "HepG2", "result": 10, "unit": "%"}]}, {"smiles": "COc1ccc(-c2nc(NC(=O)CS(=O)(=O)c3ccc(F)cc3)sc2C)cc1", "values": [{"measurement": "Inhibition", "setting": "Plasmodium falciparum [1]", "result": 100, "unit": "%"}, {"measurement": "Inhibition", "setting": "Plasmodium falciparum [2]", "result": 99, "unit": "%"}, {"measurement": "Inhibition", "setting": "HepG2", "result": 20, "unit": "%"}]}, {"smiles": "OC(c1cccc2ccccc12)C1CN(CCc2ccccc2)CCC1(O)c1ccccc1", "note": "(stereo not drawn)", "values": [{"measurement": "Inhibition", "setting": "Plasmodium falciparum [1]", "result": 99, "unit": "%"}, {"measurement": "Inhibition", "setting": "Plasmodium falciparum [2]", "result": 100, "unit": "%"}, {"measurement": "Inhibition", "setting": "HepG2", "result": 0, "unit": "%"}]}, {"smiles": "COc1cccc(CCc2c(CCNCCCCCCNCCc3ccccc3)ccc(OC)c2OC)c1.Cl", "values": [{"measurement": "Inhibition", "setting": "Plasmodium falciparum [1]", "result": 100, "unit": "%"}, {"measurement": "Inhibition", "setting": "Plasmodium falciparum [2]", "result": 69, "unit": "%"}, {"measurement": "Inhibition", "setting": "HepG2", "result": 100, "unit": "%"}]}, {"smiles": "O=C(NCc1ccccn1)C(c1cc2ccccc2o1)N1CCN(C(c2ccccc2)c2ccccc2)CC1", "note": "(stereo not drawn)", "values": [{"measurement": "Inhibition", "setting": "Plasmodium falciparum [1]", "result": 95, "unit": "%"}, {"measurement": "Inhibition", "setting": "Plasmodium falciparum [2]", "result": 68, "unit": "%"}, {"measurement": "Inhibition", "setting": "HepG2", "result": 17, "unit": "%"}]}, {"smiles": "COc1ccc2nccc(NC(=O)C3(O)CCC(NCc4ncc5c(c4Cl)OCCO5)CC3)c2n1.Cl", "note": "(stereo not drawn)", "values": [{"measurement": "Inhibition", "setting": "Plasmodium falciparum [1]", "result": 83, "unit": "%"}, {"measurement": "Inhibition", "setting": "Plasmodium falciparum [2]", "result": 59, "unit": "%"}, {"measurement": "Inhibition", "setting": "HepG2", "result": 21, "unit": "%"}]}]}
